# High-throughput results from PubChem.
# USP10 block: human USP10 deubiquitinase inhibition; Q14694; purified USP10, Ub-rhodamine fluorescence, 60 min; inhibition, % at 20 µM; hit rate 1.1% among 47,000; AID 1645856
# USP7 inh: blocks human USP7 ubiquitin-rhodamine cleavage | inhibition, % at 20 µM | hit rate 0.3% among 47,000 | purified USP7, Ub-rhodamine cleavage fluorescence | Q93009
# USP8 block: blocks human USP8 ubiquitin-rhodamine cleavage; purified USP8, Ub-rhodamine cleavage fluorescence, 30 min; inhibition, % at 20 µM; hit rate 4.2% among 47,000; AID 1645853
# USP28 inh: blocks human USP28 ubiquitin-rhodamine cleavage | inhibition, % at 25 µM | purified USP28, Ub-rhodamine cleavage fluorescence, 30 min | hit rate 3% among 47,000 | Q96RU2 | AID 1645857
# Target sequence (Q96RU2 whole entry, looked up): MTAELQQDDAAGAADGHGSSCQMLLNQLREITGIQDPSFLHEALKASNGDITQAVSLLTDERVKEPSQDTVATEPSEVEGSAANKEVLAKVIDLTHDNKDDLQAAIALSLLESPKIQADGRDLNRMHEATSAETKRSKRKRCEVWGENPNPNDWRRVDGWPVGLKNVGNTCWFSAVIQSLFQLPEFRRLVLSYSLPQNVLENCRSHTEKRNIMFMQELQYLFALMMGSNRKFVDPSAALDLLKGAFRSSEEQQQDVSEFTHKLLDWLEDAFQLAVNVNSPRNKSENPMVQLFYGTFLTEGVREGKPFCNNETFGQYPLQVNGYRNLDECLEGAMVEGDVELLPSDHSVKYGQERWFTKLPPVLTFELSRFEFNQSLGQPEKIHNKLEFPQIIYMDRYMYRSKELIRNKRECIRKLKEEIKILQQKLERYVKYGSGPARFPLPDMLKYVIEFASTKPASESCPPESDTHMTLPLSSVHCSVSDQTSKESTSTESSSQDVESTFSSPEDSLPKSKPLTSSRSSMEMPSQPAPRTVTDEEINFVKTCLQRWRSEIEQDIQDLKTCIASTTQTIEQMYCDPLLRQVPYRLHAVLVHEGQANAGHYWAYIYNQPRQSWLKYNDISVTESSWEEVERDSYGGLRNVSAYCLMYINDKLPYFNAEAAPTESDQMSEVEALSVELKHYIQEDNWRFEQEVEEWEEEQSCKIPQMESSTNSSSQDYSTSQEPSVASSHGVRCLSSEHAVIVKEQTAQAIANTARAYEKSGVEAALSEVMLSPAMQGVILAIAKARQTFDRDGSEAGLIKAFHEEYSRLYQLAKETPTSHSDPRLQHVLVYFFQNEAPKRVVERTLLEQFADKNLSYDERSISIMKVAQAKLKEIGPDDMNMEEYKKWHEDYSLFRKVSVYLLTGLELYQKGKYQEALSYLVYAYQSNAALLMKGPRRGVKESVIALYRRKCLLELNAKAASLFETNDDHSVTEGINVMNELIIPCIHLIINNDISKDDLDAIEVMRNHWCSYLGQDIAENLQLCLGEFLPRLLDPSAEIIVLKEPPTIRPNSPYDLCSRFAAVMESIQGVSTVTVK
# UCHL1 block: inhibitors of human UCHL1 deubiquitinase. inhibition, % at 20 µM. P09936. AID 1645859. purified UCHL1, Ub-rhodamine cleavage fluorescence. hit rate 0.2% among 47,000
# OTUD3 block: blocks human OTUD3 ubiquitin-rhodamine cleavage; Q5T2D3; hit rate 0.7% among 47,000; inhibition, % at 25 µM; purified OTUD3, Ub-rhodamine fluorescence, 2 h
# Hits are given with their value; - = inactive; . = no result given. Shown are actives, neighbours in structure and some others; about 6.8% of the full set was active somewhere. No stated cut-off is given here; in the data, active means inhibition above about 30%; inactive means the rest.
SMILES,USP10 block,USP7 inh,USP8 block,USP28 inh,UCHL1 block,OTUD3 block
COc1ccc(NC(=O)c2ccc(N3C(=O)N4CCc5c([nH]c6ccc(OC)cc56)[C@@]4(C)C3=O)cc2)cc1,-,-,31,-,-,-
O=C(c1ncn2c1CNS(=O)(=O)c1ccccc1-2)N1CCCC1,-,-,-,-,-,-
O=c1c2ccccc2cnn1CC(O)c1ccccc1F (centres undefined),-,-,-,.,-,-
CS(=O)(=O)N1CCCc2cc(C(=O)NCc3ccc4c(c3)OCO4)ccc21,-,-,-,-,-,-
Cc1ccccc1NC(=O)C(C)n1c(=O)cc(-c2ccccc2)c2c(C)nn(C)c21 (centres undefined),-,-,-,-,-,-
O=C(NCc1cccs1)c1ccc(N2CCS(=O)(=O)CC2)cc1,-,-,-,-,-,-
O=C(Nc1cccc(Br)c1)c1cc(-c2cccnc2)n[nH]1,37,-,98,43,-,-
CC(C)(C)C(=O)Cn1c(=O)n(Cc2ccco2)c(=O)c2ccc(C(=O)NC3CCCC3)cc21,-,-,-,-,-,-
CC1=C(C(=O)Nc2ccccn2)C(c2ccc3c(c2)OCO3)n2ncnc2N1 (centres undefined),-,-,-,33,-,-
CC(NC(=O)CCC(=O)NCc1ccc2c(c1)OCO2)c1ccccc1 (centres undefined),-,-,-,-,-,-
Cc1ccc(-c2noc(CCC(=O)Nc3nnc(C(C)C)s3)n2)cc1,-,-,-,-,-,-
N#Cc1ccc(NC(=O)COC(=O)c2ccccc2Nc2ccccc2)cc1,-,-,-,-,-,-
CCn1cc(NC(=O)CN2CCC3(CC=CCOC3)CC2)c(C)n1,-,-,-,-,-,46
COC(=O)c1ccc2c(=O)n(CCCCCC(=O)NCc3cccc(Cl)c3)c(=O)[nH]c2c1,39,-,65,-,-,-
COc1cccc(-c2cc(C(=O)Nc3cccc(C)c3)[nH]n2)c1,-,-,-,-,-,-
CC(C)NC(=O)c1[nH]nc2c1COc1ccccc1-2,-,-,-,-,-,-
CC(C)(O)[C@@H]1CC[C@](C)([C@H]2CC3(CCN(C(=O)c4cccc(F)c4)CC3)CO2)O1,-,-,-,-,-,-
COc1ccc(-c2cc(C(=O)Nc3n[nH]c4nc(C)ccc34)[nH]n2)c(OC)c1,-,-,55.6,-,-,-
c1cc(-c2noc(-c3ccoc3)n2)cc(-c2ccn[nH]2)c1,-,-,-,-,-,-
O=C(c1ccc(Cl)cc1)N(c1ccccn1)C1CCCCC1,71,52,54,48,-,44
Nc1ccc(F)c(NS(=O)(=O)c2ccccc2)c1,-,-,72,41,31,55
CC(=O)Nc1ccc(SCc2nc3ccccc3nc2C)cc1,-,-,38.6,-,-,-
O=C(NCc1ccc2c(c1)OCO2)c1[nH]nc2c1COc1ccccc1-2,-,.,54,31,-,-
O=C(NCc1ccc(F)cc1)C1CCN(c2cnc(N3CCCCC3)nc2)CC1,-,-,-,69,-,-
Cc1ccc(S(=O)(=O)Nc2nc3cccnc3s2)cc1,-,-,-,-,-,-
SMILES,USP10 block,USP7 inh,USP8 block,USP28 inh,UCHL1 block,OTUD3 block
O=C(c1cccc2ncccc12)N1CCN(c2ccnc3cc(Cl)ccc23)CC1,-,-,47.9,-,-,-
Cc1nc2c(c(-c3ccc(O)cc3)n1)CCNCC2,-,-,45.7,-,-,-
COc1ccc(CCNC(=O)c2cc3ccccc3s2)cc1OC,-,-,-,86,-,-
Cc1[nH]c(-c2nnc(C3CCC3)o2)c(C)c1S(=O)(=O)N1CCN(C(C)C)CC1,-,-,-,-,-,-
O=C(NC1CCCCC1)c1cc2c(cn1)[nH]c1ccccc12,-,-,-,59,-,-
COc1cc2c(cc1OC)C(COc1ccc(F)cc1)N(C(=O)c1cccc3ccccc13)CC2 (centres undefined),-,-,-,-,-,-
Cc1nc2cc(-c3nccn3C)nn2c(N2CCCC(CO)C2)c1C (centres undefined),-,-,-,-,-,-
C[C@]12CN(Cc3cccc4cccnc34)C[C@H]1NC(=O)c1ccccc1C2=O,-,-,44,-,-,-
N#Cc1ccc(COc2ncnc3scc(-c4ccccc4)c23)cc1,-,-,-,35,-,-
NC(=O)C[C@H](NC(=O)[C@H](Cc1ccccc1)n1c(=O)[nH]c2ccccc2c1=O)C(=O)N[C@@H](Cc1ccccc1)C(=O)O,-,-,-,-,-,-
NC(=O)CSc1nc2nccnc2c(=O)n1Cc1ccc(F)cc1,-,-,-,-,-,-
O=C(Nc1cccc(Cl)c1)c1[nH]nc2c1COc1ccccc1-2,-,-,75,-,-,-
COc1ccc(NC(=O)Cn2c(=O)n(CCCC(=O)NC3CCCC3)c(=O)c3cc(Cl)ccc32)c(OC)c1,31,-,-,-,-,-
CC1(C(=O)NC2CCCC2)Cn2c(ccc2-c2ccco2)C(=O)N1Cc1ccccc1 (centres undefined),-,-,57,-,-,-
COc1ccc(-c2nn(-c3ccccc3)c3[nH]c(=O)c(CNc4ccc5c(c4)OCCO5)cc23)cc1OC,-,30.6,78.3,-,-,-
CCOc1ccc(NC(=O)COC(=O)c2n[nH]c3ccccc23)cc1,-,-,-,-,-,-
Cc1ccnc(NS(=O)(=O)c2ccc(NC(=O)c3ccc(S(=O)(=O)N(C)Cc4ccccc4)cc3)cc2)n1,42,-,40,-,-,-
Cc1cc(=O)n(CC(=O)NCc2ccc(F)c(Cl)c2)c(N2CCCC2)n1,-,-,-,-,-,-
Cc1cccc(S(=O)(=O)Nc2ccc(CCc3nc4ccc(C)cc4[nH]3)cc2)c1,-,-,-,36,-,-
CC(=O)NC(Cc1ccc(F)cc1)C(=O)NC1CCN(C(=O)C2CC2)CC1 (centres undefined),-,-,-,-,-,-
CC(NC(=O)Cc1nnc(-c2ccccn2)o1)c1ccc(F)cc1 (centres undefined),-,-,-,-,-,-
COc1ccc(NC(=O)CSC2=NC3(CCCCC3)Nc3ccccc32)c(OC)c1,-,-,-,-,-,-
Cc1ccc(N2CCN(C3=NC(C(=O)Nc4ccccc4)CC(=O)N3)CC2)cc1 (centres undefined),-,-,38.7,-,-,-
O=C(CSc1nnc(CNC(=O)c2ccccc2F)o1)Nc1ccc(Br)cc1,-,-,-,-,-,-
CCOc1ccccc1-n1cc(C(=O)c2cc(F)ccc2O)cc(C#N)c1=O,-,-,-,-,-,-
CCc1nc(SCC(=O)O)c2oc3ccccc3c2n1,-,-,-,-,-,-
O=C(c1ccco1)N(Cc1ccc(F)cc1Cl)c1ccccn1,-,-,-,-,-,-
COC(=O)c1ccc2c(=O)n(CCCCCC(=O)NCCC3=CCCCC3)c(=O)[nH]c2c1,-,-,-,-,-,-
Cc1cccc2sc(NC(=O)Cc3c[nH]c4ccccc34)nc12,-,-,-,-,-,-
